13 compounds from PubChem BioAssay (NCI) can be followed below.

Test systems include SR leukemia; RPMI-8226 leukemia; OVCAR-8 ovarian; OVCAR-5 ovarian; OVCAR-4 ovarian; SK-OV-3 ovarian; IGROV1 ovarian; OVCAR-3 ovarian; HS 578T breast; NCI/ADR-RES ovarian.
What all share (assay): NCI-60 one-dose screen, 48 h (100 = growth as untreated, 0 = no growth, -100 = all killed)
Holding throughout (settings): 10 µM unless noted

This is part of a sample that, as a whole, favours compounds with a hit. Of some 83,000 tested, about 20% had one in any assay.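 Growth was measured after 48 h exposure to one concentration of compound in 96-well plates. Values under 10 count as active.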 Values without a mark were called inactive. Active and inactive are the calls of the source.

For `CCN(CC)c1ccc(C(=O)c2ccccc2)cc1`, the growth was 86.2% in the experiment on SR leukemia; 95.8% with RPMI-8226 leukemia; 97% with OVCAR-8 ovarian; 100% in the experiment on OVCAR-5 ovarian; 97.3% in the experiment with OVCAR-4 ovarian; 98.6% in the experiment on SK-OV-3 ovarian. Besides, the growth is 89.8% with IGROV1 ovarian, 103% in the experiment with OVCAR-3 ovarian, 102% with HS 578T breast and 89.4% with NCI/ADR-RES ovarian.
As for `C=C1C(=O)O[C@H]2[C@H]1CC/C(COC(=O)NCC(C)c1ccc(CC(C)C)cc1)=C\CC[C@@]1(C)O[C@@H]21` (stereo not given in full), the growth in the experiment on SR leukemia is -2.59% (active); in the experiment with RPMI-8226 leukemia, -35.7% (active); with OVCAR-8 ovarian, -51% (active); with OVCAR-5 ovarian, 62.4%; in the experiment on OVCAR-4 ovarian, -43.8% (active); in the experiment on SK-OV-3 ovarian it was 100%. Besides, the growth with IGROV1 ovarian was -69.5% (active); in the experiment on OVCAR-3 ovarian, -85.5% (active); in the experiment with HS 578T breast it was 16%; in the experiment on NCI/ADR-RES ovarian, 28.6%.
As for `COc1cc2c(c(OC)c1OC)-c1ccc(NNC(=S)N(Cc3cccc(C[N+](Cc4cccc(CNC56CC7CC(CC(C7)C5)C6)c4)(Cc4cccc(CNC56CC7CC(CC(C7)C5)C6)c4)Cc4cccc(CN(C(=S)NNc5ccc6c(cc5=O)[C@@H](NC(C)=O)CCc5cc(OC)c(OC)c(OC)c5-6)C56CC7CC(CC(C7)C5)C6)c4)c3)C34CC5CC(CC(C5)C3)C4)c(=O)cc1[C@@H](NC(C)=O)CC2` (stereo not given in full), the growth is -49.9% (active) with SR leukemia; -46.6% (active) in the experiment on RPMI-8226 leukemia; 16.1% in the experiment on OVCAR-8 ovarian; 37% with OVCAR-5 ovarian; 29.3% in the experiment on OVCAR-4 ovarian; 37% with SK-OV-3 ovarian. Further, the growth in the experiment on IGROV1 ovarian is 10.6%; with OVCAR-3 ovarian it was 20.7%; with HS 578T breast it was 7.62% (active); with NCI/ADR-RES ovarian, 76.3%.
For `CN1CCN(C(=O)[C@]23CCC(C)(C)C[C@H]2C2=CC[C@@H]4[C@@]5(C)C/C(=C/c6cccnc6)C(=O)C(C)(C)[C@@H]5CC[C@@]4(C)[C@]2(C)CC3)CC1`, the growth in the experiment with SR leukemia is 15.5%; in the experiment with RPMI-8226 leukemia, 19.1%; with OVCAR-8 ovarian, 54%; in the experiment on OVCAR-5 ovarian it was 100%; with OVCAR-4 ovarian it was 58.1%; in the experiment with SK-OV-3 ovarian it was 83.8%. The growth in the experiment on IGROV1 ovarian is 85.6%; in the experiment on OVCAR-3 ovarian, 52.7%; with HS 578T breast, 54.2%; in the experiment with NCI/ADR-RES ovarian it was 59.1%.
As to `[O-][n+]1c(Cl)cc(Cl)c2ccccc21`, the growth in the experiment with SR leukemia was 89.2%; in the experiment with RPMI-8226 leukemia, 95%; with OVCAR-8 ovarian, 87.4%; in the experiment with OVCAR-5 ovarian, 101%; in the experiment on OVCAR-4 ovarian, 101%; with SK-OV-3 ovarian, 94.4%. The growth with IGROV1 ovarian was 104%; with OVCAR-3 ovarian it was 93.7%; in the experiment with HS 578T breast, 92.2%; in the experiment on NCI/ADR-RES ovarian it was 101%.
On to `N#C/C(=C\c1c(-c2ccccc2)[nH]c2ccccc12)C(=O)c1ccc(Cl)cc1`, for which the growth is 48.6% in the experiment with SR leukemia; -9.73% (active) with RPMI-8226 leukemia; 46.6% with OVCAR-8 ovarian; 62.5% in the experiment with OVCAR-5 ovarian; -11.2% (active) in the experiment on OVCAR-4 ovarian; 53.3% with SK-OV-3 ovarian. Besides, the growth with IGROV1 ovarian is 59%; in the experiment on OVCAR-3 ovarian, -33.2% (active); in the experiment with HS 578T breast, 4.84% (active); in the experiment with NCI/ADR-RES ovarian it was -2.46% (active).
As to `CCOC(=O)[C@@H](C)C[C@H](Cc1ccccc1)NC(=O)c1csc([C@@H](C[C@H](C(C)C)N(C)C(=O)[C@@H](NC(=O)[C@H]2C[C@H](O[Si](C)(C)C(C)(C)C)CCN2C)C(C)C)OC(C)=O)n1`, the growth in the experiment with SR leukemia is -13.9% [9.25 µM] (active); in the experiment with RPMI-8226 leukemia, -32.7% [9.25 µM] (active); in the experiment on OVCAR-8 ovarian it was -2.84% [9.25 µM] (active); with OVCAR-5 ovarian, 9.08% [9.25 µM] (active); in the experiment on OVCAR-4 ovarian, 17.3% [9.25 µM]; in the experiment on SK-OV-3 ovarian, -2.86% [9.25 µM] (active). In addition, the growth is 15.7% [9.25 µM] in the experiment with IGROV1 ovarian, 1.08% [9.25 µM] (active) in the experiment with OVCAR-3 ovarian, -17.7% [9.25 µM] (active) in the experiment on HS 578T breast and -3.17% [9.25 µM] (active) with NCI/ADR-RES ovarian.
For `CCCCCN1C=C/C(=C\C(=O)N(C)c2ccccc2Br)c2ccccc21`, the growth in the experiment on SR leukemia is 74.3%; with RPMI-8226 leukemia, 73.6%; with OVCAR-8 ovarian it was 88.7%; with OVCAR-5 ovarian, 96%; in the experiment with OVCAR-4 ovarian it was 83.5%; with SK-OV-3 ovarian, 94%. Further, the growth was 98.5% in the experiment with IGROV1 ovarian, 97.4% with OVCAR-3 ovarian, 96.8% in the experiment with HS 578T breast and 100% in the experiment with NCI/ADR-RES ovarian.
For `CCCCCOc1ccc(/C=N/Nc2cc(C)nc3ccc(Cl)cc23)cc1`, the growth with SR leukemia is -21.9% (active); in the experiment with RPMI-8226 leukemia, -23.1% (active); in the experiment with OVCAR-8 ovarian it was -43.1% (active); in the experiment on OVCAR-5 ovarian, 93.7%; with OVCAR-4 ovarian it was -14.1% (active); in the experiment with SK-OV-3 ovarian, 90.4%. The growth is -76.8% (active) in the experiment with IGROV1 ovarian, -79.4% (active) in the experiment with OVCAR-3 ovarian, 51.3% with HS 578T breast and 53.5% in the experiment on NCI/ADR-RES ovarian.
With `C/C(=N\NC(=O)CSc1nc2ccccc2c(=O)n1Cc1ccc(S(N)(=O)=O)cc1)c1ccc(F)cc1`, the growth in the experiment on SR leukemia is 100%; in the experiment on RPMI-8226 leukemia it was 112%; in the experiment on OVCAR-8 ovarian it was 101%; in the experiment on OVCAR-5 ovarian, 96.4%; with OVCAR-4 ovarian, 99.8%; in the experiment on SK-OV-3 ovarian it was 111%. For the same compound, the growth in the experiment with IGROV1 ovarian was 106%; with OVCAR-3 ovarian it was 115%; in the experiment with HS 578T breast it was 102%; with NCI/ADR-RES ovarian it was 104%.
`Cn1ccnc1C(=O)/C=C/c1ccc(CC(=O)Nc2ccc(Cl)cc2)cc1`: the growth with SR leukemia is 6.73% (active); with RPMI-8226 leukemia it was -7.76% (active); in the experiment with OVCAR-8 ovarian, -27.7% (active); with OVCAR-5 ovarian, 22.9%; in the experiment with OVCAR-4 ovarian, 36.9%; in the experiment on SK-OV-3 ovarian, 58.7%. The growth with IGROV1 ovarian was 13%; in the experiment on OVCAR-3 ovarian, 4.49% (active); with HS 578T breast it was 8.18% (active); in the experiment on NCI/ADR-RES ovarian it was 10.8%.
Consider `O=C1OC(Cc2ccccc2)C1c1ccccc1` (stereo not given), for which the growth was 104% in the experiment on SR leukemia; 109% with RPMI-8226 leukemia; 100% in the experiment on OVCAR-8 ovarian; 98.9% with OVCAR-5 ovarian; 109% in the experiment on OVCAR-4 ovarian; 121% in the experiment with SK-OV-3 ovarian. Further, the growth with IGROV1 ovarian is 101%; in the experiment on OVCAR-3 ovarian, 110%; in the experiment on HS 578T breast, 107%; with NCI/ADR-RES ovarian it was 105%.
As for `O=C(/C(=C/c1ccc([N+](=O)[O-])cc1)SCc1ccc(F)cc1)c1ccc(F)cc1`, the growth is 6.69% (active) with SR leukemia; -28.7% (active) in the experiment on RPMI-8226 leukemia; 93.1% in the experiment with OVCAR-8 ovarian; 97.9% in the experiment with OVCAR-5 ovarian; 73.2% with OVCAR-4 ovarian; 103% in the experiment with SK-OV-3 ovarian. Further, the growth in the experiment with IGROV1 ovarian was 78%; with OVCAR-3 ovarian, 82.9%; in the experiment on HS 578T breast, 89.2%; with NCI/ADR-RES ovarian it was 77.1%.
